Bioassay records (PubChem BioAssay)
IDE inh: inhibits human insulin-degrading enzyme in HEK cells; 320,000 tested, 0.41% active; inhibition, % at 5.59 µM; FAbetaB cleavage, fluorescence polarization; P14735; AID 434962;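 active = percent inhibition above the average of all tested compounds plus 3 SD, set per screening campaign, cut at about 16% in these data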;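 also: IDE supplied by intact live HEK cells; FP after avidin binding of uncleaved biotin substrate so inhibition keeps polarization high; 0% = DMSO wells and 100% = 60 µM reference IDE inhibitor Ii1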
M18AAP inhibitor: blocks P. falciparum M18 aspartyl aminopeptidase; recombinant PfM18AAP, H-Glu-NHMec fluorogenic cleavage; inhibition, % at 7.35 µM; 290,000 tested, 1.2% active; AID 1822;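 active = inhibition above the campaign mean inhibition over all tested compounds plus 3 SD, cut at about 28% in these data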;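 also: 0% = plate median of test compound wells and 100% = 2 mM ZnCl2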
ALR H2O2 inh: human ALR oxidase inhibition via reduced H2O2; P55789; purified ALR, DTT oxidation, H2O2 HRP-luminol luminescence; inhibition, % (test concentration not listed); 290,000 tested, 3.8% active; AID 485317;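 active = mean replicate inhibition above about 79%, with every replicate also reaching it, limit read from the data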
Target sequence (P55789 whole entry, looked up): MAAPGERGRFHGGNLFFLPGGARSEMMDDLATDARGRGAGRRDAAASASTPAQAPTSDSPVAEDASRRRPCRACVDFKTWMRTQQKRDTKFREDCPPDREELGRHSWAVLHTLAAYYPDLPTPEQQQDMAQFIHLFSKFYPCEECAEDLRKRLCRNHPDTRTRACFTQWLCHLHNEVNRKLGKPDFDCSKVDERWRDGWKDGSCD
IDE act: IDE (human) activation, cell-based. P14735. HEK cells, FAbeta-B cleavage, fluorescence polarization; 0% vehicle, 100% cell-free pure enzyme wells. activation, % at 5.96 µM. 340,000 tested, 0.073% active;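 active = activation above the mean of all tested compounds plus 3 SD, set per screening campaign, cut at about 17% in these data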
CaV13 FRET inh: Disruptors of the CACNA1D IQ motif to Ca2+-dependent inactivation inhibitor domain association, primary screening, Förster resonance energy transfer in intact living … | HEK cells, CFP/YFP FRET ICDI-IQ, plate reader, 10 min; percent FRET-ratio fall versus neutral wells | inhibition, % at 12.3 µM | 340,000 tested, 0.098% active | AID 743397;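 active = mean replicate inhibition of at least 30% and at least 1% of replicates passing that level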;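 also: 0% = median of the neutral control wells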
PolyA inhibitor: yeast polyadenylation inhibition; S. cerevisiae SKY197-pL101 polyadenylation reporter, beta-gal luminescence; efflux-impaired pdr1/pdr3 knockout yeast; score 100 = 6 SD above DMSO; activity score, % at 12 µM; 300,000 tested, 0.02% active; AID 1875;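 active = lowest replicate activity score at least 50, where 100 means six control SD above control mean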;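 also: yeast exposed to compound for 9 h at 30 °C; higher score means more reporter readthrough which indicates perturbed polyadenylation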
Active calls of the source: *. An excerpt weighted towards active compounds, which were near 4.1% of everything screened.

For C=CCN1C(=O)c2ccccc2Sc2ccc(C(=O)NCC(OC)OC)cc21 the results were IDE inh -1.9, M18AAP inhibitor 0.2, ALR H2O2 inh 1.0, IDE act 2.7, CaV13 FRET inh -3.9 and PolyA inhibitor -5.6.
Cc1ccc(C(=O)N2CCN=C2SCc2ccc([N+](=O)[O-])cc2)cc1C was read as IDE inh 3.8, M18AAP inhibitor 3.2, ALR H2O2 inh 99.2*, IDE act -1.2, CaV13 FRET inh -4.2 and PolyA inhibitor -11.2.
For COc1ccc(CNc2ncnc3c2[nH]c2ccccc23)cc1 the results were IDE inh 60.5*, M18AAP inhibitor -1.3, ALR H2O2 inh -5.4, CaV13 FRET inh -5.0 and PolyA inhibitor 2.9.
Screening Cc1c(C)n(CC(O)CNc2ccccc2)c2ccccc12 (stereo unspecified) returned IDE inh 2.6, M18AAP inhibitor 12.0, ALR H2O2 inh 98.1*, IDE act 2.4, CaV13 FRET inh 3.5 and PolyA inhibitor 8.2.
Screening Cc1nc(NC(=O)CN2CCOCC2)sc1-c1ccccc1 returned IDE inh 3.5, M18AAP inhibitor 0.8, ALR H2O2 inh -22.8, IDE act 0.6 and PolyA inhibitor -9.4.
Screening CCOC(=O)N1CCN(S(=O)(=O)c2ccc(C(=O)N(CCN(CC)CC)c3nc4c(C)cccc4s3)cc2)CC1 returned IDE inh 5.8, M18AAP inhibitor -6.1, ALR H2O2 inh 5.9, IDE act -2.5 and PolyA inhibitor 0.4.
For O=C(NCCN1CCC(n2c(=O)[nH]c3ccccc32)CC1)c1cc(F)cc(F)c1 the results were CaV13 FRET inh -9.4.
Screening CCOC(=O)CNC(=S)N(CCCN1CCCC1)Cc1cccs1 returned IDE inh 7.5, M18AAP inhibitor -0.9, ALR H2O2 inh 99.0*, IDE act -1.6, CaV13 FRET inh -9.5 and PolyA inhibitor 11.8.
Screening CC(C)NCC(O)c1ccc2ccccc2c1 (stereo unspecified) returned IDE inh -1.1, ALR H2O2 inh 8.1, IDE act 1.0 and CaV13 FRET inh -4.4.
Screening Cc1cc(N(CCO)CCO)ccc1N=Nc1cc(F)ccc1F returned IDE inh -6.9, M18AAP inhibitor 3.6, ALR H2O2 inh 99.2*, IDE act 8.9, CaV13 FRET inh -1.5 and PolyA inhibitor -19.3.
`CCOC(=O)c1c(-c2ccc(OC)cc2)csc1/N=C/N(C)C` gave IDE inh 6.6, M18AAP inhibitor 10.8, ALR H2O2 inh 14.2, IDE act 1.7, CaV13 FRET inh -16.9 and PolyA inhibitor 4.4.
Screening O=C1CSC(c2ccccc2)N1c1cccnc1 (stereo unspecified) returned IDE inh 4.5, M18AAP inhibitor 2.1, ALR H2O2 inh 93.1*, IDE act 0.9, CaV13 FRET inh -4.2 and PolyA inhibitor -4.6.
Screening CCOC(=O)COc1cccc2c(=O)n(CC(=O)N3CCCc4ccccc43)ccc12 returned IDE inh -5.1, M18AAP inhibitor 2.9, ALR H2O2 inh 97.2*, IDE act 4.6, CaV13 FRET inh 0.2 and PolyA inhibitor -12.2.
`CCOC(=O)N1CCC(NC(=O)c2ccc3c(c2)sc2nc(-c4cccc(OC)c4)cn23)CC1` gave M18AAP inhibitor 29.6* and PolyA inhibitor 2.7.
For Cc1n[nH]c(=O)nc1N/N=C/c1ccco1 the results were IDE inh 0.3, M18AAP inhibitor 1.9, ALR H2O2 inh -5.1, IDE act 6.0, CaV13 FRET inh -1.3 and PolyA inhibitor 0.1.
For O=C(O)C1=CC(=C(c2ccc(O)c(C(=O)O)c2)c2ccc(O)c(C(=O)O)c2)C=CC1=O the results were IDE inh -2.1 and ALR H2O2 inh 97.4*.
Screening O=C(NNc1ccccn1)C(=O)NNS(=O)(=O)c1ccc(Cl)cc1 returned IDE inh -3.6, M18AAP inhibitor 21.4, ALR H2O2 inh 98.5*, IDE act -2.0, CaV13 FRET inh -3.5 and PolyA inhibitor 3.8.
For Cc1ccc(C)c(S(=O)(=O)N/N=C/c2ccc(N(C)C)cc2)c1 the results were IDE inh -3.7, M18AAP inhibitor 6.0, ALR H2O2 inh 98.9*, IDE act 7.7, CaV13 FRET inh -3.0 and PolyA inhibitor 10.2.
Screening CCOC(=O)c1cc(C)sc1NC(=O)CN1CCN(C(=O)C2CCCO2)CC1 (stereo unspecified) returned IDE inh -1.6, M18AAP inhibitor 1.8, ALR H2O2 inh 96.1*, IDE act 5.7 and PolyA inhibitor -17.0.
Cc1cc([N+](=O)[O-])nn1CC(=O)NCCCN1CCOCC1 was read as IDE inh 4.9, M18AAP inhibitor -4.2, ALR H2O2 inh -2.0, IDE act -0.7, CaV13 FRET inh -1.7 and PolyA inhibitor -8.8.
For Cc1cc(S(=O)(=O)Nc2cc(C)c(O)c(C)c2)c(C)s1 the results were IDE inh 6.1, M18AAP inhibitor -1.6, ALR H2O2 inh 77.4*, IDE act 8.2, CaV13 FRET inh -8.3 and PolyA inhibitor 8.9.
`C=CCn1c(=S)[nH]c2sc3c(c2c1=O)CCCC3` gave IDE inh 7.3, M18AAP inhibitor 3.0, ALR H2O2 inh 49.0, IDE act -7.5, CaV13 FRET inh -3.5 and PolyA inhibitor -2.5.
Cn1c(=O)c2c3c(sc2n2c(SCC(N)=O)nnc12)CC(C(C)(C)C)CC3 (stereo unspecified) was read as IDE inh -6.5, M18AAP inhibitor -4.4, ALR H2O2 inh -32.8, IDE act 4.7, CaV13 FRET inh -4.8 and PolyA inhibitor 0.1.
Screening COc1ccc(S(=O)(=O)Cc2ccc(C(=O)N3CCN(Cc4ccccc4)CC3)o2)cc1 returned IDE inh -2.0, M18AAP inhibitor -2.0, ALR H2O2 inh inconclusive, IDE act -0.3, CaV13 FRET inh 57.9* and PolyA inhibitor -5.7.
Screening CCOC(=O)C(C)On1c(-c2ccccc2)nc2ccc([N+](=O)[O-])cc21 (stereo unspecified) returned IDE inh 4.5, M18AAP inhibitor 5.1, ALR H2O2 inh 97.2*, IDE act 0.3, CaV13 FRET inh -4.8 and PolyA inhibitor -27.3.
`CCOC(=O)c1c(N)sc(C(O)(C(F)(F)F)C(F)(F)F)c1-c1ccccc1` gave IDE inh -3.4, M18AAP inhibitor -7.7, IDE act 7.8 and PolyA inhibitor 8.2.
Screening Cc1cc(=O)[nH]c(Nc2ccc(N(C)C)cc2)n1 returned IDE inh -1.8, M18AAP inhibitor -18.8, ALR H2O2 inh 98.7*, IDE act -2.1, CaV13 FRET inh -2.0 and PolyA inhibitor -10.2.
Screening COc1cc(OC)cc(C(=O)NCC(=O)OCC(=O)NCc2ccco2)c1 returned IDE inh -0.5, ALR H2O2 inh 1.0, IDE act 5.4 and CaV13 FRET inh -5.3.
